Laboratory results taken from the supplement of paper PMC10849652.
The full data set covers some 8,800 targets. This sample favours those with a hit. About 0.5% of all pairs of compound and target were hits.

Columns and labels:
Experiment in all cases: log2 fold change, soluble protein after heating vs DMSO (PISA); higher = thermal stabilisation; K562 lysate, 10 uM; active = over 0.2 and 3.5 SD of the protein, either way, in both replicates (recomputed)
[1] = compound: C#Cc1cccc(Nc2ncnc3cc(OCCOC)c(OCCOC)cc23)c1 [erlotinib]
In short: (§1)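 Soluble protein was defined as the supernatant remaining after 21,000xg for 90 min, following pooling of heated aliquots and adjustment to 0.5% NP-40 at 4°C. Before that, crude K562 extract at 1 mg/mL protein in PBS pH 7.4 with 1 mM MgCl2 was treated with 10 μM compound for 30 min and heated for 3 min across 48°C-58°C. Quantification used TMTpro 16plex LC-MS/MS with channel sums equalised, and values are log-two fold changes in thermal stability relative to solvent controls from duplicates.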

[2] = compound: C/C(=N\NC(=O)C1=CC(=CC=C1)S(=O)(=O)N2CCOCC2)/C3=C(C=CC(=C3)Cl)O
In short: as §1

[3] = compound: C1=CC(=CC=C1C2=NC3=C(N2)C=C(C=C3)C(=O)N)OC4=CC=C(C=C4)Cl
In short: as §1

[4] = compound: C1=CC2=C(C=CC(=C2)/C=C\3/C(=O)NC(=NCC4=CC=CS4)S3)N=C1
In short: as §1

[5] = compound: C1=CC2=NC=CN=C2C=C1/C=C/3\C(=O)NC(=O)S3
In short: as §1

[6] = compound: C1=CC=C(C=C1)C2=NC(=C(N2)C3=CC=NC=C3)C4=CC(=C(C=C4)Cl)O
In short: as §1

[7] = compound: C1=CC=C2C(=C1)C3=NNC4=CC=CC(=C43)C2=O
In short: as §1

[8] = compound: C1CCN(C1)C(=O)NC2=CC=CC(=C2)NC3=NC=C(C(=N3)NCCC4=CN=CN4)Br
In short: as §1

[9] = compound: C1CN(CCC1(CC2=CC=C(C=C2)Cl)N)C3=NC=NC4=C3C=CN4
In short: as §1

[10] = compound: C1COCCN1CCN2C3=CC=CC=C3N=C2NC(=O)C4=CC(=CC=C4)[N+](=O)[O-] [IRAK-1-4 Inhibitor I]
In short: as §1

[11] = compound: C=CC(=O)N1CCC[C@@H](n2nc(-c3ccc(Oc4ccccc4)cc3)c3c(N)ncnc32)C1 [ibrutinib]
In short: as §1

[12] = compound: CC(=O)c1cnc2ccc(-c3cc(Cl)c(O)c(Cl)c3)nc2c1N[C@H]1CC[C@H](CN(C)C)CC1
In short: as §1

[13] = compound: CC(C)(C)Cn1c(N)nc2ccc(-c3[nH]c(C(C)(C)C)nc3-c3ccc(F)cc3)nc21 [ralimetinib]
In short: as §1

[14] = compound: CC(C)(O)CC(=O)NCCn1ccc2ncnc(Nc3ccc(Oc4cccc(C(F)(F)F)c4)c(Cl)c3)c21
In short: as §1

[15] = compound: CC(C)C1=C2N=C(C=C(N2N=C1)NCC3=CC=CC=C3)NCCCCCCN
In short: as §1

[16] = compound: CC1=C(C(CC(=O)N1)C2=CC=C(C=C2)C(F)(F)F)C(=O)NC3=C(C=C4C(=C3)C=NN4)F
In short: as §1

[17] = compound: CC1=C(C2=C(C=C1)C(=O)C3=CC=CC=C3N2CCCN)C
In short: as §1

[18] = compound: CC1=C(C=C(C=C1)NC(=O)C2=CC(=CC=C2)C(C)(C)C#N)NC3=CC4=C(C=C3)N=CN(C4=O)C
In short: as §1

[19] = compound: CC1=C(C=C(C=C1)NC(=O)C2=CC(=CC=C2)N(C)C)NC(=O)C3=CC=C(C=C3)O
In short: as §1

[20] = compound: CC1=CC=C(C=C1)SC2=C3C=C(SC3=CN=C2)C(=O)N
In short: as §1

Measured: log2 fold change

VPS37B (UniProt Q9H9H4)
Sequence of UniProt Q9H9H4 (Q9H9H4 whole entry, looked up): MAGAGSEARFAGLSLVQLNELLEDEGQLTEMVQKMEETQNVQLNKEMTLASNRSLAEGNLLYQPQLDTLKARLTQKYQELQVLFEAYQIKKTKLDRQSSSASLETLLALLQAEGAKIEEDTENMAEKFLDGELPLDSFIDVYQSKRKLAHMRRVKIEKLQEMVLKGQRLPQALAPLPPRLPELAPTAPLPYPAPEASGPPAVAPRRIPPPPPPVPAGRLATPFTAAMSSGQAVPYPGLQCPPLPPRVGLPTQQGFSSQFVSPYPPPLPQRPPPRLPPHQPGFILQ
inactive: [1] -0.046 | [2] 0.078 | [3] 0.059 | [4] 0.002 | [5] -0.011 | [6] 0.031 | [7] 0 | [8] 0.043 | [9] 0.098 | [10] -0.012 | [11] 0.024 | [12] 0.014 | [13] -0.055 | [14] 0.009 | [15] -0.028 | [16] 0 | [17] -0.008 | [18] 0.019 | [19] 0.012 | [20] 0.028

VANGL1 (UniProt Q8TAA9)
active: [13] -0.317
inactive: [1] 0 | [2] -0.043 | [3] -0.088 | [4] 0.022 | [5] -0.149 | [6] -0.377 | [7] -0.01 | [8] -0.072 | [9] 0.004 | [10] 0.182 | [11] 0.08 | [12] -0.041 | [14] 0.183 | [15] 0.037 | [16] 0.007 | [17] -0.109 | [18] -0.062 | [19] -0.066 | [20] 0.007

VPS39 (UniProt Q96JC1)
inactive: [1] 0.015 | [2] -0.022 | [3] -0.005 | [4] -0.003 | [5] -0.002 | [6] 0.015 | [7] -0.007 | [8] -0.034 | [9] 0.031 | [10] 0.019 | [11] 0 | [12] 0.021 | [13] -0.012 | [14] -0.056 | [15] -0.004 | [16] 0.014 | [17] 0 | [18] 0.016 | [19] -0.014 | [20] -0.005

UXT isoform 2 (UniProt Q9UBK9)
Sequence of UniProt Q9UBK9 (Q9UBK9 whole entry, looked up): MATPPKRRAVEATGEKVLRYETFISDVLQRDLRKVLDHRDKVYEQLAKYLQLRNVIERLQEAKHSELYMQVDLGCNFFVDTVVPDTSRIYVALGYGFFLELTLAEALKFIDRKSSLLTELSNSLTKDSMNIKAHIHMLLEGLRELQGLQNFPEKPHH
inactive: [1] 0.012 | [2] -0.036 | [3] 0.033 | [4] 0.021 | [5] -0.054 | [6] 0.035 | [7] 0.012 | [8] -0.033 | [9] 0.186 | [10] 0.007 | [11] -0.078 | [12] -0.018 | [13] -0.063 | [14] -0.075 | [15] 0.006 | [16] -0.035 | [17] -0.091 | [18] 0 | [19] -0.015 | [20] -0.032

WDCP (UniProt Q9H6R7)
Sequence of UniProt Q9H6R7 (Q9H6R7 whole entry, looked up): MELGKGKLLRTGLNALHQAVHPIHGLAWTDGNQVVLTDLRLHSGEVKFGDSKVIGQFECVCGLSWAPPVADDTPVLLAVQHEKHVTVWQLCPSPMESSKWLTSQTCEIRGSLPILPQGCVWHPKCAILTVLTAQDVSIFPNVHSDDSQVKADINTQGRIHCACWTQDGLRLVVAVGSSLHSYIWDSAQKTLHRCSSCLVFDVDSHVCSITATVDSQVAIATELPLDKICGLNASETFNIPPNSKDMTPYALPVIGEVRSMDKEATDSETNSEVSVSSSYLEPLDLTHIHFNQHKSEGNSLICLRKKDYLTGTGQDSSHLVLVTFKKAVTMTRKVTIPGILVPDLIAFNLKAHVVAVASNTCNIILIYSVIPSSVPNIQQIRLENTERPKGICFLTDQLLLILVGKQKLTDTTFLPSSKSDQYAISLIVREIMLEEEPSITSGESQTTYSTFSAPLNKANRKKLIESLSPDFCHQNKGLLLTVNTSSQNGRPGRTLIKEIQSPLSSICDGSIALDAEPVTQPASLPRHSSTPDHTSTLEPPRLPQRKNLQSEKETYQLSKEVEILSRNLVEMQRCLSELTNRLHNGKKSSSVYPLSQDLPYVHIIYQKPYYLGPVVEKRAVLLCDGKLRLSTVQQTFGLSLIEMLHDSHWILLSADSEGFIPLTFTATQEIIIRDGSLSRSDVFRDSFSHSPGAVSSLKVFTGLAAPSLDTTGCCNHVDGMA
inactive: [1] -0.06 | [2] 0.091 | [3] 0.079 | [4] 0.018 | [5] 0.024 | [6] 0 | [7] -0.011 | [8] -0.022 | [9] 0.002 | [10] 0.024 | [11] 0.021 | [12] 0.021 | [13] -0.006 | [14] -0.045 | [15] -0.027 | [16] -0.023 | [17] -0.041 | [18] 0 | [19] 0.01 | [20] 0.049

UNC45A (UniProt Q9H3U1)
Sequence of UniProt Q9H3U1 (Q9H3U1 whole entry, looked up): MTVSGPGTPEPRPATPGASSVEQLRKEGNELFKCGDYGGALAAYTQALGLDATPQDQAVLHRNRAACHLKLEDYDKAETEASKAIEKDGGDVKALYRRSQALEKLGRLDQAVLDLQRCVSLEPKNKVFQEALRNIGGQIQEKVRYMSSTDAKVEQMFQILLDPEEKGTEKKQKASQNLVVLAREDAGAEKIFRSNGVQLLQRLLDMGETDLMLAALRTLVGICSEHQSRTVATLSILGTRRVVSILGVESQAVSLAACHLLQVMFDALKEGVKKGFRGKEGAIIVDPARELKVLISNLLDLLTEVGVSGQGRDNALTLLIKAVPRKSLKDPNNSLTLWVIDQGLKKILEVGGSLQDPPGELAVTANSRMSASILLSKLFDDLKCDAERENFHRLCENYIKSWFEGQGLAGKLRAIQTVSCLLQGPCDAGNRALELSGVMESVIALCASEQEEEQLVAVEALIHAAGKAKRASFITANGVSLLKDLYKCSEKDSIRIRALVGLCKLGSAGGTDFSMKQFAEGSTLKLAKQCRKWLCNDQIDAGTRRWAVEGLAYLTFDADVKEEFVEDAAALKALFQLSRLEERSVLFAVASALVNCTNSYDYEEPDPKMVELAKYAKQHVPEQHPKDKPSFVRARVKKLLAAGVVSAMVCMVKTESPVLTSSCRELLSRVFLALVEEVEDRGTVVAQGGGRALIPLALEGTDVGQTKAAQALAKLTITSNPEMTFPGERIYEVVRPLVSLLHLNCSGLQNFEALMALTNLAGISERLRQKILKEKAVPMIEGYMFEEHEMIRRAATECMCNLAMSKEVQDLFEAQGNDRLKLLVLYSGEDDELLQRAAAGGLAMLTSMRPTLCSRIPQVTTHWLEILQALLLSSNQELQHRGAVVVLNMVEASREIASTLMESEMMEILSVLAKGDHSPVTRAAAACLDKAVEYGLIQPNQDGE
inactive: [1] 0.016 | [2] 0.014 | [3] -0.039 | [4] -0.006 | [5] 0.001 | [6] -0.024 | [7] -0.037 | [8] -0.015 | [9] -0.002 | [10] -0.001 | [11] 0.002 | [12] -0.008 | [13] 0.03 | [14] -0.012 | [15] -0.009 | [16] -0.007 | [17] 0.002 | [18] 0.004 | [19] 0.002 | [20] -0.007

WDR77 (UniProt Q9BQA1)
Sequence of UniProt Q9BQA1 (Q9BQA1 whole entry, looked up): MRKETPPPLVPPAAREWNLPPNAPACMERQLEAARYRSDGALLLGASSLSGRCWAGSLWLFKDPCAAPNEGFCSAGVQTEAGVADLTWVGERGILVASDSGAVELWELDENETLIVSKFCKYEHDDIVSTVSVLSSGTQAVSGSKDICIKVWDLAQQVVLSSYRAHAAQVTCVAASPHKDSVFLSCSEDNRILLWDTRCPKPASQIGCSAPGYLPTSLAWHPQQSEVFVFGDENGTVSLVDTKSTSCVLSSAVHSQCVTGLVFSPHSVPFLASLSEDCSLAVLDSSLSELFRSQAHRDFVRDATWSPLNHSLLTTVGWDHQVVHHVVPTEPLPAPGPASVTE
inactive: [1] -0.008 | [2] -0.073 | [3] -0.018 | [4] 0.025 | [5] -0.021 | [6] -0.009 | [7] 0.011 | [8] 0.004 | [9] 0.014 | [10] 0.002 | [11] 0.016 | [12] 0.022 | [13] 0.031 | [14] 0.024 | [15] -0.012 | [16] -0.022 | [17] -0.004 | [18] 0.007 | [19] -0.01 | [20] 0.032

USP10 isoform 2 (UniProt Q14694)
Sequence of UniProt Q14694 (Q14694 whole entry, looked up): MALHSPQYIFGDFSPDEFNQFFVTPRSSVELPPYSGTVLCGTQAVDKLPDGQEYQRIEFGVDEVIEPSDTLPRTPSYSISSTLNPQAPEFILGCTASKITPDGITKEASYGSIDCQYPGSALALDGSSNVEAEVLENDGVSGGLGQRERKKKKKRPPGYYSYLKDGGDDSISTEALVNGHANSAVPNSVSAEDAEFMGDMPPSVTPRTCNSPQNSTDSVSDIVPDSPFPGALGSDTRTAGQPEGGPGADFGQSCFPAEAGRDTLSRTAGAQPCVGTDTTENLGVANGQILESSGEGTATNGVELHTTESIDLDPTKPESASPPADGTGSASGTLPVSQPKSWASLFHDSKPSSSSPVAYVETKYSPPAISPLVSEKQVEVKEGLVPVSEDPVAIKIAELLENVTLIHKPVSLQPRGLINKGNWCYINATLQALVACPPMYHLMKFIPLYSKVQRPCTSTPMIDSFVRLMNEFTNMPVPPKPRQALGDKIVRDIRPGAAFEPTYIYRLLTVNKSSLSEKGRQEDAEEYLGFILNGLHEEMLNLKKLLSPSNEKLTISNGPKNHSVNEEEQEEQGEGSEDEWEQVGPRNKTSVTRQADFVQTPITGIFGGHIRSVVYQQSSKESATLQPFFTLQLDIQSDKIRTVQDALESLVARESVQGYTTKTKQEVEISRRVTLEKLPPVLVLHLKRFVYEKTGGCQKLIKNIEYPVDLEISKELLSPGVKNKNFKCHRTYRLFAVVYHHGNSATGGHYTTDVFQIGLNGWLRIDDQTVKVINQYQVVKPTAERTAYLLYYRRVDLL
inactive: [1] 0.022 | [2] -0.032 | [3] 0.01 | [4] 0.007 | [5] -0.017 | [6] 0.023 | [7] -0.028 | [8] -0.033 | [9] -0.034 | [10] -0.005 | [11] -0.038 | [12] 0.001 | [13] -0.019 | [14] -0.014 | [15] -0.006 | [16] -0.025 | [17] 0.018 | [18] 0.003 | [19] 0.018 | [20] 0.008

WAC (UniProt Q9BTA9)
inactive: [1] 0.027 | [2] 0.004 | [3] 0.027 | [4] 0.092 | [5] -0.064 | [6] 0.008 | [7] -0.076 | [8] 0.051 | [9] 0.015 | [10] -0.006 | [11] -0.062 | [12] -0.008 | [13] -0.012 | [14] -0.054 | [15] -0.009 | [16] 0.046 | [17] 0.034 | [18] -0.016 | [19] 0.022 | [20] 0.004

ZMYM4 (UniProt Q5VZL5)
inactive: [1] -0.023 | [2] -0.068 | [3] 0.027 | [4] 0.073 | [5] -0.099 | [6] 0.042 | [7] -0.088 | [8] -0.09 | [9] 0.015 | [10] 0.005 | [11] -0.079 | [12] -0.004 | [13] 0.055 | [14] -0.025 | [15] 0.051 | [16] 0.026 | [17] -0.089 | [18] -0.011 | [19] -0.012 | [20] -0.001

ZMYND8 isoform 19 (UniProt Q9ULU4)
inactive: [1] -0.012 | [2] -0.058 | [3] 0.023 | [4] 0.011 | [5] -0.037 | [6] 0.024 | [7] -0.077 | [8] -0.021 | [9] 0.018 | [10] -0.025 | [11] 0.111 | [12] -0.02 | [13] 0.047 | [14] 0.007 | [15] 0.002 | [16] 0.007 | [17] 0.027 | [18] 0.02 | [19] 0.011 | [20] 0.037

USP48 isoform 8 (UniProt Q86UV5)
inactive: [1] 0.001 | [2] -0.059 | [3] -0.011 | [4] -0.008 | [5] 0.005 | [6] 0.02 | [7] -0.02 | [8] 0 | [9] 0.018 | [10] -0.014 | [11] -0.02 | [12] -0.014 | [13] 0.004 | [14] 0 | [15] -0.005 | [16] 0.007 | [17] -0.005 | [18] 0.001 | [19] 0 | [20] -0.01

ZMYM2 (UniProt Q9UBW7)
Sequence of UniProt Q9UBW7 (Q9UBW7 whole entry, looked up): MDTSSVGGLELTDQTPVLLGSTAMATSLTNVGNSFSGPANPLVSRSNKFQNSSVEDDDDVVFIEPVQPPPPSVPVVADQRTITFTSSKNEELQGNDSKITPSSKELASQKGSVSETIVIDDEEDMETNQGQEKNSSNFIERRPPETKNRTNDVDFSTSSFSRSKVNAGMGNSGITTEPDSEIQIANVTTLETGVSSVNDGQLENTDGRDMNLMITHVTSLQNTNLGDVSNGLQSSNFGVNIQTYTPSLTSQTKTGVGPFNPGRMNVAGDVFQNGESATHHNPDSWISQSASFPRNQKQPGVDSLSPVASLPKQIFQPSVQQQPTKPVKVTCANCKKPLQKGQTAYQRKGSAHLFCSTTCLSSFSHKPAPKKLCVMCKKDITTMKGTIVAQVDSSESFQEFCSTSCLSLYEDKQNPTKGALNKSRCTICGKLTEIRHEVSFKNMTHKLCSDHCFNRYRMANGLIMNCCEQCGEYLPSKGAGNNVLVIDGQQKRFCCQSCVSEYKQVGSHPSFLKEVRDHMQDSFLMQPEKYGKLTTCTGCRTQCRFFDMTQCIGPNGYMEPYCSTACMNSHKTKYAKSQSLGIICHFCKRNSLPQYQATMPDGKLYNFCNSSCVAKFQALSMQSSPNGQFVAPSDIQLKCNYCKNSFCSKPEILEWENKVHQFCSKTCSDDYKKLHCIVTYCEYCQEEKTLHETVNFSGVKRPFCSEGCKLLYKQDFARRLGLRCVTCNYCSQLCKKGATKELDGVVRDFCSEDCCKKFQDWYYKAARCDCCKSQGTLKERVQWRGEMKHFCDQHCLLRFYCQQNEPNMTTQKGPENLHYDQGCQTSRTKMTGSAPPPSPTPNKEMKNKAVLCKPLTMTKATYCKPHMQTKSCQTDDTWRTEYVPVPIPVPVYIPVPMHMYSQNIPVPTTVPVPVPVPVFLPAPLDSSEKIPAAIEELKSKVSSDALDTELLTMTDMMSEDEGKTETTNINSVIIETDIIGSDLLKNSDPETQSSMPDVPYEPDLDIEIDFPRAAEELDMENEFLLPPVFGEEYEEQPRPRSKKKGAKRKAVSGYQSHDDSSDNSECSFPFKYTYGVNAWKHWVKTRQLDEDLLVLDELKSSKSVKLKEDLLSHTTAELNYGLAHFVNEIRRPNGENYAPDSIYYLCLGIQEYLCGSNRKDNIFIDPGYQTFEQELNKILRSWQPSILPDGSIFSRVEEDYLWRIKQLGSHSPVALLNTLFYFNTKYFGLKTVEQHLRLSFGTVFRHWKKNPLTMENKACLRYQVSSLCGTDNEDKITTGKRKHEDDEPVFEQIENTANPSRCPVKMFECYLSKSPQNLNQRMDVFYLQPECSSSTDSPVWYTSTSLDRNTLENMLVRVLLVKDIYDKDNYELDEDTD
inactive: [1] 0.036 | [2] -0.049 | [3] 0.038 | [4] 0.073 | [5] -0.022 | [6] 0.053 | [7] -0.05 | [8] -0.209 | [9] 0.116 | [10] 0.07 | [11] -0.029 | [12] -0.059 | [13] -0.037 | [14] -0.106 | [15] -0.039 | [16] -0.008 | [17] -0.018 | [18] 0.004 | [19] 0.04 | [20] -0.068

XPO5 (UniProt Q9HAV4)
inactive: [1] 0.026 | [2] 0.024 | [3] -0.02 | [4] 0.005 | [5] 0 | [6] -0.003 | [7] -0.044 | [8] 0.008 | [9] 0.035 | [10] -0.015 | [11] -0.041 | [12] 0.003 | [13] 0 | [14] -0.043 | [15] -0.039 | [16] -0.014 | [17] -0.01 | [18] -0.004 | [19] 0.043 | [20] -0.01

WDR62 isoform 4 (UniProt O43379)
inactive: [1] 0.017 | [2] -0.027 | [3] -0.018 | [4] -0.007 | [5] -0.012 | [6] 0.017 | [7] -0.052 | [8] 0.024 | [9] -0.008 | [10] 0.011 | [11] -0.023 | [12] 0.027 | [13] 0.013 | [14] -0.051 | [15] -0.007 | [16] 0.033 | [17] -0.016 | [18] 0.023 | [19] -0.002 | [20] -0.029

ZNF609 (UniProt O15014)
inactive: [1] -0.035 | [2] -0.013 | [3] 0.028 | [4] -0.029 | [5] -0.053 | [6] -0.023 | [7] -0.109 | [8] -0.008 | [9] 0.026 | [10] -0.005 | [11] 0.005 | [12] -0.025 | [13] 0.01 | [14] -0.034 | [15] -0.001 | [16] 0.01 | [17] -0.045 | [18] -0.082 | [19] 0.013 | [20] -0.058
